Structures can show the parent of a compound that is named as a salt.
System: hN + hpA co-culture (H1 iNGN2 human neurons + human primary astrocytes)
Experiment: presynaptic density (SYNAPSIN1 puncta per MAP2 neurite area), Z-score vs DMSO controls; higher = more presynaptic puncta (synapse-promoting)
Details: 3 µM; 72 h
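Note: immunostained co-cultures imaged by high-content microscopy, Z-score per plate against mean and SD of 0.1% DMSO wells, compounds added on differentiation day 18, analysed day 21.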

Row | Compound | presynaptic density (Z-score)
1 | CCn1c(N)c(C(=O)NC)c(=O)c2ccc(C#CC(C)(O)COC)nc21 (centres undefined) | 0.325
2 | C=C1C(=O)OC2C=C(C)CCC=C(C)CCC12 (centres undefined) | 0.309
3 | CC(C)CC(=O)Nc1n[nH]c2c1CN(C(=O)C1CCN(C)CC1)C2(C)C | -2.75
4 | CC(C)(C)n1nc(-c2ccc(Cl)cc2)c2c(N)ncnc21 | 0.793
5 | O=C1NC(=O)/C(=C/c2cccc(C(F)(F)F)c2)S1 | -1.18
6 | O=C(NC[C@H]1CN(c2ccc(N3CCOCC3=O)cc2)C(=O)O1)c1ccc(Cl)s1 [Rivaroxaban] | -0.11
7 | CC12CC3CC(C)(C1)CC(N)(C3)C2 | -1.67
8 | Nc1cccc2c1CN(C1CCC(=O)NC1=O)C2=O (centres undefined) [Lenalidomide] | 1.39
9 | O=C(NOC[C@H](O)CO)c1ccc(F)c(F)c1Nc1ccc(I)cc1F | -0.369
10 | CCc1c2c(nc3ccc(O)cc13)-c1cc3c(c(=O)n1C2)COC(=O)[C@]3(O)CC | 0.761
11 | CCO[C@@H]1OC(=O)C[C@@H]1NC(=O)[C@@H]1CCCN1C(=O)[C@@H](NC(=O)c1ccc(N)c(Cl)c1)C(C)(C)C | -1.02
12 | NC(=O)c1ccc(I)c([N+](=O)[O-])c1 | -1.09
13 | CC(C)OC(=O)C1=CN(C(=O)c2ccc(F)c(F)c2)CC(C)(C)c2c1[nH]c1ccccc21 | -0.269
14 | Cc1ccccc1C(=O)Nc1ccc(C(=O)N2CCCC(O)c3cc(Cl)ccc32)c(C)c1 (centres undefined) [Tolvaptan] | 0.77
15 | COc1ccc2cc([C@H](C)C(=O)O)ccc2c1 [Naproxen] | -1.04
16 | Cc1c(C(=O)NN2CCCCC2)nn(-c2ccc(Cl)cc2Cl)c1-c1ccc(Cl)cc1 [Rimonabant] | -0.594
17 | N#CC[C@H](C1CCCC1)n1cc(-c2ncnc3[nH]ccc23)cn1 | 0.202
18 | COc1cc2/c(=N/c3ccc(Br)cc3F)nc[nH]c2cc1OCC1CCN(C)CC1 [Vandetanib (ZD 6474)] | 0.993
19 | COC1CCN(C(=O)c2cc(Cc3n[nH]c(=O)c4ccccc34)ccc2F)CC1 | 0.144
20 | C[C@H](N[C@@H](CCc1ccccc1)C(=O)O)C(=O)N1CCC[C@H]1C(=O)O | -0.963

Row | Compound | presynaptic density (Z-score)
21 | CC(C)(C)c1cc(NC(=O)Nc2ccc(-c3cn4c(n3)sc3cc(OCCN5CCOCC5)ccc34)cc2)no1 [AC220 (Quizartinib] | 0.214
22 | C1=N/C2=N/c3ccc(OCCN4CCCC4)c(c3)COC/C=C/COCc3cccc(c3)C(=C1)N2 [Pacritinib (SB1518)] | -1.08
23 | N#CSc1cc(SC#N)c(N)nc1N | -0.815
24 | N#CC1(c2ccc(NC(=O)c3cccnc3NCc3ccncc3)cc2)CCCC1 [Apatinib] | -1.31
25 | CCN(CC)C(=O)/C(C#N)=C/c1cc(O)c(O)c([N+](=O)[O-])c1 [Entacapone] | 0.44
26 | CC(C)NC[C@@H](C(=O)N1CCN(c2ncnc3c2[C@H](C)C[C@H]3O)CC1)c1ccc(Cl)cc1 | -0.322
27 | CCN1CCCC1CNC(=O)c1cc(S(N)(=O)=O)ccc1OC (single isomer, unassigned; (-)) [(-)-Sulpiride] | -1.09
28 | Nc1ccc(C(=O)O)c(O)c1 [Sodium 4-Aminosalicylate] | 0.294
29 | Cn1cnc2c(F)c(Nc3ccc(Br)cc3Cl)c(C(=O)NOCCO)cc21 | 0.953
30 | CC[C@H](C)C(=O)O[C@H]1C[C@@H](C)C=C2C=C[C@H](C)[C@H](CC[C@@H]3C[C@@H](O)CC(=O)O3)[C@H]21 | 1.56
31 | O=C(NC(Cc1cc(=O)[nH]c2ccccc12)C(=O)O)c1ccc(Cl)cc1 (centres undefined) | -0.611
32 | CO[C@H]1C[C@@H]2CC[C@@H](C)[C@@](O)(O2)C(=O)C(=O)N2CCCC[C@H]2C(=O)O[C@H]([C@H](C)C[C@@H]2CC[C@@H](OCCO)[C@H](OC)C2)CC(=O)[C@H](C)/C=C(\C)[C@@H](O)[C@@H](OC)C(=O)[C@H](C)C[C@H](C)/C=C/C=C/C=C/1C [Everolimus (RAD001)] | -1.63
33 | CCCN[C@H]1CCc2nc(N)sc2C1 [Pramipexole] | 0.794
34 | Nc1cccc2c1C(=O)N(C1CCC(=O)NC1=O)C2=O (centres undefined) [Pomalidomide] | 0.469
35 | CCCc1nc2c(C)cc(-c3nc4ccccc4n3C)cc2n1Cc1ccc(-c2ccccc2C(=O)O)cc1 | -0.154
36 | C[C@H](CS)C(=O)N1CCC[C@H]1C(=O)O [Captopril] | -1.61
37 | C#CCN[C@@H]1CCc2ccccc21 [Rasagiline Mesylate] | 0.0894
38 | CC(C)NCC(O)COc1cccc2ccccc12 (centres undefined) [Propranolol HCl] | 0.278
39 | O=C(Nc1ccccc1)N1CCN(c2nc(-c3ccccc3)ns2)CC1 | -0.242

Reference: the supplement of paper PMC10121225
